# According to PMC5540273 (PLoS ONE, 2017):
# How the values were obtained:
# Settings in all cases: concentration: 1 μM, replicates: in singlicate; n = 1
# EPHA7 = system: EPHA7
# EPHA8 = system: EPHA8
# EPHB1 = system: EPHB1
# EPHB2 = system: EPHB2
# EPHB3 = system: EPHB3
# EPHB4 = system: EPHB4
# EPHB6 = system: EPHB6
# ERBB2 = system: ERBB2
# ERBB3 = system: ERBB3
# ERBB4 = system: ERBB4
# 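Further: KINOMEscan kinase panel screen.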
Structure (SMILES),%Inh (EPHA7) [%],%Inh (EPHA8) [%],%Inh (EPHB1) [%],%Inh (EPHB2) [%],%Inh (EPHB3) [%],%Inh (EPHB4) [%],%Inh (EPHB6) [%],%Inh (ERBB2) [%],%Inh (ERBB3) [%],%Inh (ERBB4) [%]
CC(C)(C)c1ccc(C(=O)Nc2cn3cc(-n4ccnc4)ccc3n2)cc1,0,0,3,8,0,0,2,29,8,37
CN(C)CCOc1ccc(-c2cc(-c3ccc(Cl)c(O)c3)c(-c3ccncc3)[nH]2)cc1.Cl.Cl [SB-684387],2,4,10,15,15,23,34,32,23,32
CN(c1ccc(NC(=O)N2CCN(CCCN3CCOCC3)CC2)cc1)c1ccnc(Nc2ccc(CS(C)(=O)=O)cc2)n1.Cl [GW830899],0,0,0,4,0,22,81,2,17,0
NCCC(NC(=O)c1cc(Br)c(-c2ccnc3[nH]ccc23)s1)c1ccccc1.O=C(O)C(F)(F)F.O=C(O)C(F)(F)F (centres unmarked) [GSK1307810],3,11,4,0,0,0,27,39,19,21
Nc1cccc(-c2ccc3c(N)n[nH]c3c2)c1 [GSK2193613],9,29,9,0,13,14,14,0,0,0
O=C(Nc1n[nH]c2cc(-c3cccs3)ccc12)C1CC1 [SB-731284],0,0,0,0,0,0,55,12,0,0
Cl.Cl.NCC(NC(=O)c1cc(-c2cccnc2)c(-c2ccnc3[nH]ccc23)s1)c1ccccc1 (centres unmarked) [GSK1323434],17,33,23,22,0,18,21,58,1,48
COC(=O)Nc1nc2cc(Oc3ccc(NC(=O)Nc4cccc(SC)c4)cc3)ccc2[nH]1.Cl [GW697999],54,96.8,61,70,19,70,80,32,14,35
CN(C)CCNS(=O)(=O)c1ccc(-c2ccnc3[nH]ccc23)cc1 [GSK977620],7,3,16,0,0,0,0,0,0,30
COc1cc(Nc2nccc(N3CCC(NC(=O)Nc4ccc5c(c4)OCO5)C3)n2)cc(OC)c1OC (centres unmarked) [GSK1379766],0,3,7,0,6,0,97.6,0,0,31
c1ccc(Oc2ccc(Nc3ccnc4cc(-c5ccc(CN6CCCCC6)o5)ccc34)cc2)nc1 [GW567143],0,12,6,0,4,7,66,18,96,51
CCn1c(-c2nonc2N)nc2c(-c3ccccc3)ncc(OCCCN)c21.O=C(O)C(F)(F)F.O=C(O)C(F)(F)F [GSK260205],6,10,0,0,0,7,0,89,0,41
CCNC(=O)/C=C/c1n[nH]c2cc(Sc3ccccc3C(=O)NC)ccc12,0,0,0,1,10,14,20,16,3,1
CNc1nccc(-c2ccc3c(N)n[nH]c3c2)n1 [GSK2206003],9,18,5,0,5,2,11,50,8,31
Cc1cccc(Nc2nc(N[C@H]3CCCC[C@H]3N)ncc2C(N)=O)c1.Cl [GSK986310],21,9,32,25,15,4,17,20,0,21
Cc1cc(-c2c(-c3ccc(F)cc3)ncn2CCCN2CCOCC2)nc(N)n1 [SB-222517],0,0,0,12,29,10,0,0,0,0

Structure (SMILES),%Inh (EPHA7) [%],%Inh (EPHA8) [%],%Inh (EPHB1) [%],%Inh (EPHB2) [%],%Inh (EPHB3) [%],%Inh (EPHB4) [%],%Inh (EPHB6) [%],%Inh (ERBB2) [%],%Inh (ERBB3) [%],%Inh (ERBB4) [%]
CC(C)c1nc(-c2ccc(F)c(NS(=O)(=O)c3c(F)cccc3F)c2)c(-c2ccnc(Nc3ccc(N4CCOCC4)nc3)n2)s1 [GSK1804250],12,70,21,0,24,12,97.3,95.8,98.8,78
Cc1cc(-c2ccnc(Nc3cccc(C#N)c3)n2)cc(C)c1O [GSK1440913],18,21,18,19,18,16,90.3,27,7,0
CN(c1ccc(F)c(NC(=O)c2cccc(OC(C)(C)C#N)c2Cl)c1)c1ccc2nc(NC(=O)C3CC3)sc2n1,0,41,10,2,0,14,88,66,9,67
O=C(Nc1n[nH]c2nc(-c3ccccc3)ccc12)C1CC1 [SB-708999],7,9,0,20,11,3,41,35,67,0
Nc1ncnc2scc(-c3ccc(NC(=O)Cc4cc(F)ccc4F)cc3)c12.O=C(O)C(F)(F)F [SB-731254-M],4,0,0,15,0,5,98.8,39,0,53
Cc1ccc(NC(=O)c2cccc(N3CCCCC3)c2)cc1-c1ccc(C(=O)NCC2CC2)cc1 [GSK1917008],24,41,30,0,27,31,21,0,0,2
CSc1ccc(NC2=C(c3ccc(Cl)cc3)C(=O)NC2=O)cc1 [SB-317658],0,5,0,6,21,11,0,0,0,0
CS(=O)(=O)c1cccc(CNc2nc(Nc3ccc4c(c3)CCC(=O)N4)ncc2C(F)(F)F)c1,0,0,0,0,0,0,21,45,0,3
COc1cccc2c(-c3ccncc3)c(-c3ccc(F)cc3)nn12 [GW468513],0,3,6,0,38,13,37,50,21,68
Cc1ccc(NC(=O)c2ccc(Cl)c(Cl)c2)cc1-c1ccc(C(=O)Nc2ccncc2)cc1 [GSK1398460],9,35,17,17,25,19,16,2,0,4
Cn1cc(-c2ccc3c(c2)CCN3C(=O)Cc2cc(F)cc(C(F)(F)F)c2)c2c(N)ncnc21 [GSK2635225],2,2,21,15,12,8,44,10,0,0
O=C1NC(=O)C(c2ccccc2Cl)=C1Nc1cccc(Cl)c1 [SB-342409],15,19,8,12,13,15,0,0,0,9
COC(=O)Nc1nc2ccc(Oc3ccc(NC(=O)Nc4cc(C(F)(F)F)ccc4F)cc3)cc2[nH]1.Cl [GW654607],89,99.6,81,80,40,58,92.4,6,0,6
COc1cccc(NC(=O)NCCNc2ccnc(Nc3ccc(F)cc3)n2)c1 [GSK1379879],0,2,5,0,8,19,14,39,24,20
CC(C)c1nc(-c2cccc(NS(=O)(=O)c3c(F)cccc3F)c2)c(-c2ccnc(Nc3ccc(N4CCOCC4)nc3)n2)s1.Cl [GSK1723980],0,93,24,0,0,0,97.4,86,97.8,95
N#CC1(c2cccc(C(=O)Nc3cccc(Oc4ccc5nc(NC(=O)C6CC6)sc5n4)c3)c2)CC1,0,98.9,95.8,100,50,95.9,99.5,22,0,0
